Pf Dd2 growth: Plasmodium falciparum Dd2 growth inhibition; AID 1347417; Potency, µM (doses to about 28.9 µM), for inactives: top-dose activity, negative = inhibition, actives largely listed as inhibitors; 120,000 tested, 4.3% active; P. falciparum Dd2 growth, SYBR Green, 72 h; active = well fitted inhibition curve with a large enough effect;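 also: plate controls were DMSO vehicle for no effect and reference drug for full effect; nearly all actives have a fitted effect of over 65% in size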
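Readout: SYBR Green fluorescence, 485 nm excitation, 535 nm emission, after ~16 h lysis at 37C. Before that, Dd2-infected red cells (2.5% hematocrit) grew 72 h with compound, 29 uM top final concentration.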
Numbers without * were called inactive; i = inactive; ! = repeats disagree; [ ] = remark or other dose. The sample as a whole holds a higher share of hits than the screen did. Potency is read from the fitted curve at half-maximal effect.

SMILES	Pf Dd2 growth
O=C1CCN(CC2CC2)CCCC(c2nc(-c3cccnc3)no2)CCN1 (stereo not drawn)	i
COc1cccc(CN2CCCC3(COc4ccccc4C(=O)N3)C2)c1 (stereo not drawn)	11µM*
Cc1ccc(C2Cn3cnc(C(=O)N4CCC(C(=O)NCc5ccccc5Cl)CC4)c3CO2)cc1 (stereo not drawn)	i
COc1cc2c(cc1Oc1ccccc1)NC(=O)C21CCN(CCC(C)C)CC1	6.3µM*
CN1CC2(CCCN(CC3CC3)C2)c2cc(C(=O)NCCc3ccccc3)ccc21 (stereo not drawn)	3.2µM*
CCN1C(=O)CN(C(=O)C2CCC2)CC12CCOCC2	-12%
Cc1ccccc1C(=O)N1CCC(N2CC3CCCN3C2=O)CC1 (stereo not drawn)	6%[44.1 µM]
O=C(NC1CCCC1)C1c2ccccc2C(=O)N(C2CCCC2)C12CCCCC2 (stereo not drawn)	10µM*
Cc1noc(C)c1CC(=O)N1[C@H]2CC[C@@H]1c1cnc(-c3ccc(F)cc3)nc1C2	-16%
O=C1CS(=O)C2(CCNCC2)N1Cc1cccc(F)c1 (stereo not drawn)	-20%
CCOc1ccccc1CNC(=O)c1ccc2c(c1)N(Cc1ccc(C)cc1)CCS2	-3%
Cc1ccc(S(=O)(=O)N2CCc3c(C(=O)NCC(C)C)cccc32)cc1	-9%
O=C(c1ccc(-c2ccc(O)cc2)cc1)N1CCOC2(CNCCOC2)C1 (stereo not drawn)	-17%
Cn1c(SCC(=O)Nc2ccc(F)cc2)nc2c([nH]c3ccccc32)c1=O	17%
CCCCCN1C(C(=O)c2ccccc2)=C(OC(=O)CC)c2ccccc2S1(=O)=O	3.2µM*
COC[C@@H]1CN(S(=O)(=O)c2ccc(C)c(F)c2)C[C@H]1C(N)=O	3%
CC(C)(C)c1oc(C(N)=O)cc1CN1CCC2(CCCNC2=O)C1 (stereo not drawn)	-3%
C[S+](=O)([O-])c1cccc(NC(=O)c2cnc3n2CCN(CCc2ccccc2)CC3)c1	20%
COc1ccccc1-c1[nH]nc2ncc(-c3ccccc3F)nc12	-22%[44.1 µM]
CO[C@H]1C(=O)N(C2CCN(S(=O)(=O)c3cccc(F)c3)CC2)[C@H]1c1ccncc1	8%
COc1cccc(CN2CCC3(COc4ccccc4C(=O)N3)C2)c1 (stereo not drawn)	i
COc1ccc(-c2noc(C(=O)O)c2[C@@H](C)NC(=O)Nc2cccnc2)cc1	-3%[44.1 µM]
COc1ccccc1N1CCN(CC(O)COc2ccc(C)cc2C(C)(C)C)CC1 (stereo not drawn)	8.9µM*
O=S(=O)(NC[C@H]1C[C@@H]2CCN1C[C@@H]2CN1CCCCC1)c1ccccc1	-5%[44.1 µM]
COc1ccc(NC(=O)c2oc3ccc(S(=O)(=O)N4CCCCC4)cc3c2C)cc1Cl	11µM*
SMILES	Pf Dd2 growth
Cc1cc(C)c(CNC(=O)c2cc(-c3ccc(CN(C)C)cc3)cc3ncn(C)c23)c(=O)[nH]1	-18%
Cc1cccc(NC(c2ccccc2C)c2ccc3ccc(C)nc3c2O)n1 (stereo not drawn)	5µM*
COCc1cn(C[C@H]2C[C@@H](NC(=O)c3cc(C)on3)[C@H](O)[C@@H]2O)nn1	3%[44.1 µM]
CCn1nccc1C(=O)N1CC(Oc2ccc(-c3nc(C)no3)cc2)C1	69%[5.79 µM]
Cc1ccc(C2=NC3(CCN(C(=O)c4ccccc4C)CC3)ON2)cc1	6.3µM*
COc1ccccc1-c1cc([C@H]2CN3CC[C@H]2C[C@@H]3COC(=O)Nc2ccc(C(C)C)cc2)nc(C)n1	13µM*
CCOc1ccccc1C1C(C(=O)Nc2ccccc2OC)=C(C)Nc2nc3ccccc3n21 (stereo not drawn)	-19%
Cc1ccccc1[C@H]1C[C@@H](O)[C@@H](O)[C@@H]1NC(=O)c1cccnc1	i
CC(C)C[C@@H]1N[C@H](C(=O)N2CCN(C)CC2)Cc2cn(Cc3cccnc3)c3cccc1c23	-8%
CCOc1ccc(CN2C[C@@H]3C(=O)N(Cc4ccc5c(c4)OCO5)C(=O)[C@@H]3C2)cc1	-15%
O=C(Cc1cccnc1)N1CCOCC2(CN(Cc3cc(F)cc(F)c3)C2)C1	36%[44.1 µM]
N#Cc1cccc(NC(=S)N[C@H]2CO[C@H]3[C@@H]2OC[C@@H]3n2nnnc2Oc2ccc3c(c2)OCO3)c1	-29%
COCCc1noc(CN(C)c2cc(C3CC(O)C3)nc(C)n2)n1 (stereo not drawn)	5%
COc1cccc(C(=O)NC2CCN(c3cc(-c4ccccc4)[nH]n3)CC2)c1OC	-7%
COC(=O)[C@@H]1Cc2c([nH]c3ccccc23)[C@H]2C[C@@H](NCCNC(C)=O)C[C@@H](c3ccccc3F)N21	-7%
C#CCN(C)C[C@H]1CN2CC[C@H]1C[C@@H]2CNS(=O)(=O)c1ccc(Cl)cc1	i
COc1ccccc1C(O)c1nc(Nc2ccncc2)n[nH]1 (stereo not drawn)	21%[44.1 µM]
COc1ccc(C2(C(=O)N3C[C@@H](Oc4cccnc4)C[C@H]3C(=O)NC3CC3)CC2)cc1	19%
CCc1nc(-c2c3n(c(=O)n(Cc4ccccc4Cl)c2=O)CCCC3)no1	-27%
O=C(CC1CCCC1)N1CCC(c2noc(-c3ccncc3)n2)C1 (stereo not drawn)	i[5.79 µM]
COCCn1ncc(N2CCCC(CC(=O)NCc3ccncc3)C2)cc1=O (stereo not drawn)	37%
CCN(Cc1ccccc1)C(=O)c1cc2c(N3CCCC3)nc(C)cn2n1	i
O=C(CN1CCCc2nc(C3CC3)ncc2C1=O)NCc1cccnc1	33%
O=C(Cc1ccc(Cl)cc1)NCc1nnc2c(-c3nc(C4CC4)no3)cccn12	i
O=S(=O)(c1ccccc1)N1Cc2ccccc2CC2(CCN(Cc3cccnc3)C2)C1 (stereo not drawn)	6.3µM*
SMILES	Pf Dd2 growth
CNC(=O)C(C)(C)N1CCC[C@H]1C(=O)NCCN1CCCCC1	24%[44.1 µM]
Cc1cccc(Cn2c(SCc3ccc(C(=O)NC4CCCC4)cc3)nc3cccnc32)c1	-26%
CN(C)C(=O)c1cc2c(s1)CCC(C(=O)N1CCN(c3ccccn3)CC1)C2 (stereo not drawn)	i
CCc1cnc(C)nc1N1CCC(Oc2ccc3ccccc3c2)(C(=O)O)CC1	-9%
Cc1ccc(S(=O)(=O)N2CCC(Oc3ncccc3C(=O)N(C)C)C2)cc1F (stereo not drawn)	-23%
O=C(NCCc1cnc[nH]1)C1CC(=O)N(c2n[nH]c3cc(Br)ccc23)C1 (stereo not drawn)	8%
Cn1nccc1C(=O)N1CCCCCCNC(=O)CC1c1ccccc1 (stereo not drawn)	-16%
Cc1nn(CC(=O)NC2CCCCCC2)c(=O)c2nc(C(C)C)sc12	i
Cn1nccc1C(=O)N1CC(CNC(=O)c2ccccc2)C2(C1)CN(c1ccccc1)C2 (stereo not drawn)	13µM*
COc1cccc(CCC(=O)N2C[C@@H](CO)[C@H](c3ccncc3)C2)c1	-29%
Cc1cc(F)ccc1OC1CN([S+](=O)([O-])c2ccccc2)C1	i
NCCn1cc(C(=O)N(Cc2ccccn2)CC2CCCO2)nn1 (stereo not drawn)	-11%
Cc1nnnn1CC(=O)N1CCCC(c2ccccc2)(c2ccccc2)C1	-8%
COc1ccc(C2(C(=O)N3CCCC(CN4CCCC4)CC3)CC2)cc1 (stereo not drawn)	3.2µM*

Screens (PubChem)
